# The supplement of paper PMC6555819
# Tests used:
# Experiment in all cases: PBM binding z-score (relative to random genomic background probes); higher = stronger binding; sequences stand for … in GC…GCGATTGACAGCGTAGAATGAAGG
# [1] = test system: FXR:RXRa (NR concentration 270 nM, RXRa partner concentration 90 nM)
# Method in brief: (§1)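 Random background probes are the reference for binding z-scores. These scores derive from regression-normalized fluorescence on custom Agilent 4×180K protein-binding microarrays incubated 1 h with ligand-free nuclear receptor dimers. Binding was detected with antibodies against each partner (one per run).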
# [2] = test system: LXRa:RXRa (NR concentration 270 nM, RXRa partner concentration 90 nM)
# Method in brief: as §1
# [3] = test system: LXRa homodimer (NR concentration 270 nM)
# Method in brief: as §1
# [4] = test system: LXRb:RXRa (NR concentration 270 nM, RXRa partner concentration 90 nM)
# Method in brief: as §1
# [5] = test system: LXRb homodimer (NR concentration 270 nM)
# Method in brief: as §1
# [6] = test system: PPARa:RXRa (NR concentration 270 nM, RXRa partner concentration 90 nM)
# Method in brief: as §1
# [7] = test system: PPARg:RXRa (NR concentration 180 nM, RXRa partner concentration 90 nM)
# Method in brief: as §1
# [8] = test system: PPARg:RXRa 270nM:90nM, anti-RXR (NR concentration 270 nM, RXRa partner concentration 90 nM)
# Method in brief: as §1
# [9] = test system: PPARg:RXRa 30nM:10nM, anti-RXR (NR concentration 30 nM, RXRa partner concentration 10 nM)
# Method in brief: as §1
# [10] = test system: PPARg:RXRa 90nM:30nM, anti-RXR (NR concentration 90 nM, RXRa partner concentration 30 nM)
# Method in brief: as §1
# [11] = test system: PPARg:RXRa DBDmut IVT, anti-RXR (DBD mutation: RXRa K156A/R161A, NR concentration 270 nM, RXRa partner concentration 90 nM)
# Method in brief: as §1
# [12] = test system: PPARg:RXRa IVT, anti-PPARg (NR concentration 270 nM, RXRa partner concentration 90 nM)
# Method in brief: as §1
# [13] = test system: PPARg DBDmut:RXRa IVT, anti-PPARg (DBD mutation: PPARg1 K132A/R137A, NR concentration 270 nM, RXRa partner concentration 90 nM)
# Method in brief: as §1
# [14] = test system: PPARg DBDmut IVT, anti-PPARg (DBD mutation: PPARg1 K132A/R137A, NR concentration 270 nM)
# Method in brief: as §1
# [15] = test system: PPARg homodimer (NR concentration 180 nM)
# Method in brief: as §1
# [16] = test system: PXR:RXRa (NR concentration 270 nM, RXRa partner concentration 90 nM)
# Method in brief: as §1
# [17] = test system: PXR homodimer (NR concentration 270 nM)
# Method in brief: as §1
# [18] = test system: RARa:RXR (NR concentration 270 nM, RXRa partner concentration 90 nM)
# Method in brief: as §1
# [19] = test system: RARa homodimer (NR concentration 270 nM)
# Method in brief: as §1
# [20] = test system: RARb:RXRa (NR concentration 270 nM, RXRa partner concentration 90 nM)
# Method in brief: as §1
Sequence,PBM binding z-score [1],PBM binding z-score [2],PBM binding z-score [3],PBM binding z-score [4],PBM binding z-score [5],PBM binding z-score [6],PBM binding z-score [7],PBM binding z-score [8],PBM binding z-score [9],PBM binding z-score [10],PBM binding z-score [11],PBM binding z-score [12],PBM binding z-score [13],PBM binding z-score [14],PBM binding z-score [15],PBM binding z-score [16],PBM binding z-score [17],PBM binding z-score [18],PBM binding z-score [19],PBM binding z-score [20]
GGAACGAGGGCAAGTTGAGAGCAGAGTTTGATGG,1,0.529,-0.352,0.383,-0.627,1.72,0.945,1.34,0.0684,0.629,3.69,2.7,0.19,-0.541,0.391,0.927,0.275,0.482,-0.172,2.74
CCTAGTGGGTCAAGGTCACACACGCTATAGGTAC,5.66,4.37,1.16,3.95,0.411,5.54,8.69,7.42,5.3,6.95,6.82,8.11,2.26,1.37,4.57,4.75,1.48,5.41,2.82,4.87
CCTTACGGGTCACTCCAGGTAATAGCATCGGAGT,5.01,5.21,0.164,3.31,0.11,4.59,3.75,3.97,1.47,2.94,2.28,3.72,0.64,0.618,2.25,3.63,0.169,3.88,0.163,3.72
ATATGTAGGTTAGCTGGGGTCATTCAAACTAGGC,5.07,5.84,3.67,5.17,1.92,5.21,5.74,5.36,2.92,4.91,7,6.34,2.93,1.75,3.19,6.37,4.83,5.84,1.69,3.18
TGTCAAAGTTAAAAGGTAACGTAAGTATCCACAC,0.429,0.482,-0.245,0.823,-0.178,2.09,2.26,3.15,1.03,2.13,-0.253,2.08,1.24,0.84,0.261,0.715,0.361,1.23,0.69,1.33
AATACAGGATCATCGTAGGCCAGAGTACGCACAG,-0.0228,0.0727,0.0212,0.0447,0.414,-0.0183,0.976,0.159,0.238,0.209,-0.0409,0.414,0.728,0.381,0.342,0.111,0.257,0.723,0.87,0.16
CGCGAAAGGTCGGTTGAGGTGAGTATACGGATAA,2.66,1.81,-0.0594,1.38,-0.0248,2.75,0.872,1.45,0.235,0.88,0.0113,0.699,0.0036,-0.174,0.986,3.35,-0.075,3.62,0.138,3.08
TCTCGGAGGACACGAAGGTCATAGCTTTCCAGAG,2.87,2.73,1.72,2.61,-0.514,3.18,1.09,2.57,2.55,2.54,1.58,1.77,-0.131,-1.04,1.95,3.8,3.5,3.59,0.346,3.62
TCTATTAGTTGAAAGGCAACCGACGAGTCCGTTT,0.518,0.929,0.254,0.901,0.728,1.12,0.475,2.96,4.06,3.42,2.63,0.0769,0.573,-0.131,1.05,0.694,0.704,0.467,1.11,0.44
GCATTTAGGTAATACAAGGTGAAAGTCCGATTGT,1.45,1.54,0.274,0.493,-0.034,1.27,0.514,1.03,0.425,0.682,3.13,2.5,1.39,0.568,0.826,0.319,0.3,0.911,0.039,0.715
AGAATGAGGTTAATATCAGGGAAACAGAATACAT,1.64,3.39,0.149,2.17,0.272,2.98,2.46,2.14,0.981,1.48,2.82,2.7,1.02,0.794,0.975,1.2,0.575,1.74,1.04,1.55
AGACCGAGGGCACGCTGAGTTGATAGCAGAGTAG,0.748,0.67,-0.437,0.0788,-0.999,1.56,0.962,0.775,-0.337,0.0427,1.14,1.33,-0.432,-1.3,0.2,1.52,-0.245,0.998,-0.487,2.61
TCGAGTAGGTTGGTCGGGGCATTCAGCCAACATA,0.0024,-0.387,-0.443,-0.0412,-0.299,0.0379,-0.696,0.116,0.981,0.513,0.51,-0.219,-0.384,-1.1,-0.0818,0.102,-0.155,0.0862,-0.932,0.117
AATACAGTGTCACTAGGCCAGAGTAGGTACGAAT,-0.0447,0.0759,-0.316,-0.0896,-0.131,1.44,1.82,1.52,0.462,0.705,1.71,3.04,0.806,0.257,0.169,-0.342,-0.144,-0.182,-0.0529,1.06
